p53ts 32C tox = cytotoxicity in p53ts cells at permissive temperature; H1299-p53A138V at 32C, ATP luminescence viability, 24 h; Potency, µM (top dose mostly 46.1 µM), usual class: cytotoxic; actives 0.93% (n = 130,000); AID 924; further: nearly all actives have a fitted effect of over 55% in size
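Cells: H1299 p53ts (A138V), 600/well, pre-incubated 16–30 h at 37C. Cpd up to 46 uM, 24 h, 32C. Readout: ATPlite luminescence, 20 min RT. Normalization: DMSO vs tamoxifen 100 uM. AC50 by Hill equation.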
IkB sig inh = suppresses IkB signaling in ABC-DLBCL reporter cells; Potency, µM (doses to about 57.1 µM); AID 445; ABC-DLBCL IkBa-CBG/CBR dual luciferase ratio, 4 h; response scale: scaled: untreated 0%, proteasome inhibitor 100%; actives 0.04% (n = 110,000); active means well fitted curve in the direction sought with a large enough effect in the signal ratio, not every such curve was filed as active; inconclusive means small, poorly fitted or top-dose-only effect, or a change in a side signal; the % refers to the signal ratio;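 further: the direction sought is a rising ratio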
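Curves were fitted separately to fusion (green), unfused (red) and ratio luminescence, then classed by r2, magnitude and activity. Cells: OCI-Ly3, 4 h compound plus doxycycline at 37C; 10 uM MG-132 defined full response.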
p53ts 39C tox = cytotoxicity in p53ts cells at nonpermissive temperature. H1299-p53A138V viability at 39C, ATP luminescence, 24 h. actives 1.5% (n = 130,000). Potency, µM (highest dose often 46.1 µM), most hits filed as cytotoxic; further: nearly all actives have a fitted effect of over 55% in size
FLuc inh = blocks Photinus pyralis firefly luciferase activity; AID 411; purified firefly luciferase, luminescence, 8 min; actives 2.2% (n = 72,000); P08659; Potency, µM (top dose mostly 57.1 µM), usual class: inhibitors; further: nearly all actives have a fitted effect of over 40% in size
Target sequence (P08659 whole entry, looked up): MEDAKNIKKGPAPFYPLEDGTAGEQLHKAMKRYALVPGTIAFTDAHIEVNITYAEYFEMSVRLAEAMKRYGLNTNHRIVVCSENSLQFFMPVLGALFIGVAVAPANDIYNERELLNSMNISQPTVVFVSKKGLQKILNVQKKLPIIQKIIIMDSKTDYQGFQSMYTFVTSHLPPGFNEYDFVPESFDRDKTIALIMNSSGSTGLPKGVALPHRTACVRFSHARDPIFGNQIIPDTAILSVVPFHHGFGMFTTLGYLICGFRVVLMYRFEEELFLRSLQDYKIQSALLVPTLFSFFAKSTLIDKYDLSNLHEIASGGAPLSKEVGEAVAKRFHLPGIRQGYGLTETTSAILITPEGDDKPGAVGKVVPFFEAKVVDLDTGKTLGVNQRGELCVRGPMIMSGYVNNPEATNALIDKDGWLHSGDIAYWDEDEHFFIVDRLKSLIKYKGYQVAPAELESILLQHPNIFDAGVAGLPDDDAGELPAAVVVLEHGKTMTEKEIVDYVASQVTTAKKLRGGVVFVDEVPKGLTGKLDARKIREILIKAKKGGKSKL
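Inhibition of light generation by firefly luciferase from ATP and luciferin was profiled with concentration-response curves per sample, ATP held at 10 uM within the enzyme's linear range. Plates were read by luminescence after an 8-minute ambient incubation.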
Imprint erasure = inducers of genomic imprint erasure in mouse ES cells. mouse ES Peg3-LacZ reporter, beta-gal luminescence, 40 h. Potency, µM (top dose mostly 60.7 µM), most hits filed as activators. actives 0.02% (n = 110,000)
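Each well holds 300 Peg3LacZ-Neo (maternal) female ES cells incubated 40 h at 37C, 5% CO2. LacZ is measured by BetaGlo luminescence, with AC50 and maximum efficacy derived from dose-response curves.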
Numbers stand for hits; i = inactive; ? = inconclusive; nt = no result given; [ ] = remark or other dose. Only some compounds are listed: those with a hit (about 2.4% of all), similar ones and a draw of the others. Unless noted, the call rests on the fitted dose curve; in most records, active means well fitted curve in the direction sought with a large enough effect; inconclusive means small, poorly fitted or top-dose-only effect, or another doubt; inactive means no such curve, though single readings can be large; an effect the other way counts as inactive or inconclusive.

SMILES | p53ts 32C tox | IkB sig inh | p53ts 39C tox | FLuc inh | Imprint erasure
O=C1C=C(NCCc2cc(Br)c(O)c(Br)c2)C(=O)c2ncccc21 | ? | ? | ? | i[11.4 µM] | i[10.9 µM]
COc1ccc(OC)c(NC(=O)c2cc3sccc3n2C)c1 | i | i | i | i | i
Cc1ccc(SCc2nc(-c3ccccn3)no2)cc1 | i | i | i | i | i
COc1ccc(NC(=O)Cn2c(=O)n(-c3ccccc3)c(=O)c3ccc(C(=O)NCc4ccc5c(c4)OCO5)cc32)cc1 | ? | i | i | nt | i[10.9 µM]
O=C(N/N=C1\CCc2ccccc21)c1ccccc1O | nt | nt | 4.47µM | nt | nt
CC1=C(C(=O)Nc2ccccc2C)C(c2ccccn2)n2nc(SCc3ccccc3F)nc2N1 (stereo not given) | i | i | 6.3µM | nt | i[10.9 µM]
Cc1ccc(C)c(OCC(=O)Nc2ccc3c(c2)OCO3)c1 | i | i | i | i | i
CCOc1ccc(-c2nnc(N)s2)cc1 | ? | i | ? | 15.8µM | i
CCc1nn(CC(=O)Nc2ccc(C)c(F)c2)c(=O)c2cc3cc(C)ccc3n12 | i | i | 31.6µM | nt | i[10.9 µM]
Fc1cccc2sc(Nc3nnc(-c4ccccc4)o3)nc12 | 16µM | ? | 10µM | 13µM | i
Cc1nn2cc(-c3ccc(-c4ccccc4)cc3)nc2s1 | i | ? | i | 1µM | i
Cc1c(C)c2c(c(C)c1O)CCC(C)(COc1ccc(Cc3sc(=O)[nH]c3O)cc1)O2 (stereo not given) | nt | nt | nt | nt | i
CCOc1ccc(C(=O)Nc2ccc(Cl)cn2)cc1Cl | i | i | ? | 25µM | i
CCCCOc1ccc(C(=O)O)cc1 | i | i | i | i | i
O=C(CN1CCOCC1)Nc1ccc(-c2nc3ccccc3[nH]2)cc1 | ? | i | ? | 16µM | i
Cc1cccc(NS(=O)(=O)c2cc(C(=O)O)ccc2Cl)c1 | i | nt | i | nt | nt
COc1ccc(-c2nnc(SCC(=O)c3ccc(C)o3)o2)cc1 | i | i | i | i | i
CCCn1nnc(NC(=O)c2ccc(OCC)c(Cl)c2)n1 | i | i | i | i | i
Cc1cccc(-n2ncc3c(N4CCCC4)ncnc32)c1 | 3.2µM | i | 5µM | 1.6µM | i
Cc1ccc2c(c1)C(=O)C(=O)N2Cc1ccc(OC(C)C)cc1 | ? | i | 16µM | nt | i[10.9 µM]
O=C(Nc1ccon1)c1csc2c1CCCC2 | i | i | i | i | i
Cc1ccc(NC(=O)Cn2c(=O)n(-c3ccccc3)c(=O)c3ccc(C(=O)NCc4ccc5c(c4)OCO5)cc32)c(C)c1 | ? | i | 7.9µM | nt | i[10.9 µM]
COc1ccc(C)cc1S(=O)(=O)Nc1cccc(-c2ccc(N3CCC(C)CC3)nn2)c1 | i | ? | ? | nt | i[10.9 µM]
COc1cc(/C=C(\C#N)c2nc3ccc(C)cc3[nH]2)ccc1OCc1ccc(C)cc1 | 16µM | ? | 4µM | nt | i[10.9 µM]
CC(C)OCCCNC(=O)CSc1c2c(nc3ccc(Cl)cc13)CCCC2 | 12.6µM | ? | ? | nt | i[10.9 µM]
SMILES | p53ts 32C tox | IkB sig inh | p53ts 39C tox | FLuc inh | Imprint erasure
CCCN(CCC)C(=O)Cn1c(=O)n(-c2ccc(CC)cc2)c(=O)c2ccc(C(=O)NCCc3ccccc3)cc21 | i | i | ? | nt | i[10.9 µM]
COc1ccc(CNC(=O)Cn2ccc3cc(S(=O)(=O)N4CCCCC4)ccc32)cc1OC | i | ? | i | nt | i[10.9 µM]
Cc1ccc(/C=C/c2nc3ccccc3n2S(=O)(=O)c2cccc(Cl)c2)cc1 | 3.2µM | ? | 3.2µM | nt | i[10.9 µM]
CCOC(=O)c1cnc2ccc(C(=O)OC)cc2c1Nc1ccc(N2CCOCC2)cc1 | ? | i | 13µM | nt | i[10.9 µM]
CCN(CC)c1nc(-c2ccc(C(C)(C)C)cc2)nc2ccccc12 | 13µM | ? | 13µM | nt | i[10.9 µM]
CCN(CC)c1ccc(NC(=O)c2ccccc2F)cc1 | ? | ? | ? | 16µM | i
COc1ccc(-c2cc(C(=O)Oc3ccc(Br)cc3)c3ccccc3n2)cc1 | ? | i | 12.6µM | nt | i[10.9 µM]
CCC(C)c1ccc(OCC(=O)Nc2ccc(-c3nc4ncccc4o3)cc2)cc1 (stereo not given) | ? | i | 10µM | nt | i[10.9 µM]
Cc1ccc(-n2ncc3c(N4CCCCCC4)ncnc32)cc1Cl | ? | ? | ? | nt | i[10.9 µM]
c1ccc(-c2noc(C34CC5CC(CC(C5)C3)C4)n2)nc1 | i | i | i | 15.8µM | i
CCCCN(CCCC)C(=O)CN(C)S(=O)(=O)c1ccc2c(c1)c(=O)n(C)c(=O)n2C | i | i | i | nt | i[10.9 µM]
CC(C)c1ccc(NC(=O)C2CCCN(S(=O)(=O)c3ccc4[nH]c(=O)ccc4c3)C2)cc1 (stereo not given) | ? | i | 10µM | nt | i[10.9 µM]
CC(C)(CC(=O)Nc1ccccc1)C(=O)O | i[9.22 µM] | i[11.4 µM] | i[9.22 µM] | i[11.4 µM] | i[10.9 µM]
Cc1ccc(-n2c(=O)c3ccc(C(=O)NCc4ccco4)cc3n(CC(=O)Nc3ccc(C)c(F)c3)c2=O)cc1 | i | i | ? | nt | i[10.9 µM]
Cc1ccc(CNC(=O)c2cc(-c3ccc(C)cc3)nc3n[nH]c(-c4cccc([N+](=O)[O-])c4)c23)cc1 | i | i | i | nt | i[10.9 µM]
Cc1cc(C)cc(NC(=O)Cn2nnc(C(=O)NCc3ccccc3Cl)c2N)c1 | ? | i | 7.9µM | nt | i[10.9 µM]

Compound activity (PubChem)
